The list is not random: actives were taken first. Their share in the collection is about 3%.
SENP7 inh = SENP7 protease inhibition; AID 434973; inhibition, % at 5 µM; 330,000 tested, 1.5% active; recombinant SENP7, Z-RLRGG-aminoluciferin luminescence, 40 min;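 active = inhibition above about 50% at the single test dose, limit read from the data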;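 note: plate controls were DMSO with enzyme for no effect and no enzyme buffer wells for full effect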
Target sequence (Q9BQF6 706-1050 limits assumed): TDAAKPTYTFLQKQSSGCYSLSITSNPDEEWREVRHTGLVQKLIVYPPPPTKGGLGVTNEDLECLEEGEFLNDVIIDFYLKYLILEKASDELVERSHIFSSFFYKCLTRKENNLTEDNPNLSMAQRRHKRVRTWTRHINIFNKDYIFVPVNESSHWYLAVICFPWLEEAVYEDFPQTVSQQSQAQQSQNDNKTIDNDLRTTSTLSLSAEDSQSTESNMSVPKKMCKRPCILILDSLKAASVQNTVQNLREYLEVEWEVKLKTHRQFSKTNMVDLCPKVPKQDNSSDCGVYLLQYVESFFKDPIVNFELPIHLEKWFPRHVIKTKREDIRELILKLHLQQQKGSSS
C8 TRAIL sens = caspase-8 TRAIL sensitization. NB7+C8 cells + TRAIL, ATPlite viability luminescence. inhibition (viability loss, TRAIL sensitization), % at 10 µM. 360,000 tested, 1% active. AID 624354;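 active = compounds causing at least 50% loss of cell viability in the single-dose screen, relative to plate controls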
SENP6 block = SENP6 protease inhibition; Q9GZR1; Recombinant SENP6 catalytic domain, aminoluciferin luminescence; inhibition, % at 10 µM; 330,000 tested, 1.8% active; AID 2599;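 active = inhibition above about 50% at the single tested dose, limit read from the data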;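 note: plate controls were DMSO wells with enzyme for no effect and DMSO wells lacking enzyme for full effect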
SENP8 block-1 = blocks human SENP8 cleavage of Nedd8 substrate | Q96LD8 | recombinant SENP8, Nedd8 substrate fluorescence | inhibition, % at 20 µM | 360,000 tested, 0.64% active | AID 602440; in the data active = inhibition mostly above about 40%, no sharp cut-off; inactive = mostly below about 27%
PPC-1+TRAIL kill = kills PPC-1 cancer cells in the presence of TRAIL | 220,000 tested, 0.41% active | PPC-1 cells + TRAIL, ATPLite viability luminescence | cell killing (% activity), % at 4 µM or 5 µM | AID 1443;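 active = cell killing above 50% in the first pass at 4 µM, then a duplicate retest at 5 µM averaging 50% or more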;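 note: plate controls were cells with TRAIL plus DMSO for no effect and medium-only wells lacking cells for full effect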
SENP8 block-2 = blocks the human protease SENP8; purified SENP8, Z-RLRGG-aminoluciferin cleavage, luminescence; inhibition, % at 10 µM; 330,000 tested, 1.2% active; in the data active = inhibition above about 50%
PPC-1 tox = kills PPC-1 cells; shares compounds with PPC-1+TRAIL kill; PPC-1 viability, ATPlite luminescence, overnight; cytotoxicity, % at 5 µM; 1,200 tested, 50% active; AID 1447;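 active = reconfirmed compounds whose average cytotoxicity reaches 50% or more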;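 note: 0% = DMSO-treated cells and 100% = wells holding medium but no cells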
SENP8 conf-1 = confirmation of human SENP8 protease inhibitors; shares compounds with SENP7 inh; Recombinant SENP8, Z-RLRGG-aminoluciferin luminescence, 60 min; inhibition, % at 12.5 µM; 6,200 tested, 40% active;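 active = mean inhibition across replicates above about 50%, limit read from the data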
SENP6 confirm = human SENP6 inhibition, confirmed; AID 488915; shares compounds with SENP7 inh; 6,200 tested, 58% active; inhibition, % at 12.5 µM; recombinant SENP6, Z-RLRGG-aminoluciferin luminescence
SENP7 conf = human SENP7 inhibition, confirmed; AID 488917; shares compounds with SENP7 inh; recombinant SENP7, Z-RLRGG-aminoluciferin luminescence, 40 min; inhibition, % at 12.5 µM; 6,200 tested, 69% active
Casp3 SENP sel = caspase-3 inhibition (SENP selectivity assay) | shares compounds with SENP7 inh | purified caspase-3, Z-DEVD-aminoluciferin luminescence, 60 min | inhibition, % at 12.5 µM | 6,200 tested, 60% active | AID 488918;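 active = mean inhibition above about 50%, limit read from the data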;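 note: plate controls were enzyme with DMSO for no effect and wells without caspase-3 for full effect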
Target sequence (P42574 28-227 limits assumed): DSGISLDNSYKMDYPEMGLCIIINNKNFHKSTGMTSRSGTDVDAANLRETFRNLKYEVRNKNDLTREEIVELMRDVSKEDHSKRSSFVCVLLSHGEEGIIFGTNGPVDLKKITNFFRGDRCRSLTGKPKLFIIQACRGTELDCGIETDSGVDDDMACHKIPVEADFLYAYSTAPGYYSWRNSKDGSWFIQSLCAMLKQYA
SENP luc ctr = interferes with luciferase luminescence in SENP counter-screen; 6,200 tested, 39% active; AID 488919; inhibition, % at 12.5 µM; Pre-incubated SENP8/Z-RLRGG-aminoluciferin, luciferase luminescence interference; shares compounds with SENP7 inh;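 active = mean inhibition above about 50% when retested at one dose, limit read from the data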;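 note: plate controls were DMSO wells with completed reaction for no effect and substrate without enzyme for full effect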
SENP8 conf-2 = SENP8 (human) inhibition, single concentration confirmation; 1,400 tested, 15% active; inhibition, % at 25 µM; shares compounds with SENP8 block-1; purified SENP8, Nedd8-AMC/pro-Nedd8 cleavage fluorescence, 30 min; in the data active = inhibition mostly above about 39%, no sharp cut-off; inactive = mostly below about 34%
Numbers without * were called inactive.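 Rule for the calls, unless noted: active = mean inhibition above about 50% in the one-dose retest (limit read from the data); inactive = the rest.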

For CCNC(=S)N/N=C/c1sc(N2CCCCC2)nc1-c1cccs1 the results were SENP7 inh 7, C8 TRAIL sens 23, SENP6 block 9, SENP8 block-1 -102, PPC-1+TRAIL kill 29, SENP8 block-2 -13 and PPC-1 tox 41.
For Cc1ccnc(NC(=O)Nc2ccc3c(c2)OCO3)c1 the results were SENP7 inh 70*, C8 TRAIL sens 55*, SENP6 block 36, SENP8 block-1 7, PPC-1+TRAIL kill 36, SENP8 block-2 -9, PPC-1 tox 41, SENP8 conf-1 9, SENP6 confirm 10, SENP7 conf 12, Casp3 SENP sel 14 and SENP luc ctr -4.
COc1ccc(C(=O)NNC(=O)c2ccccn2)cc1 was read as SENP7 inh 100*, C8 TRAIL sens 89*, SENP6 block 99*, SENP8 block-1 8, PPC-1+TRAIL kill 86*, SENP8 block-2 97*, PPC-1 tox 81*, SENP8 conf-1 98*, SENP6 confirm 99*, SENP7 conf 102*, Casp3 SENP sel 98* and SENP luc ctr 98*.
OC(c1ccccc1)(c1nc(-c2ccc(F)c(Cl)c2)cs1)C(F)(F)F (stereo not given) was read as C8 TRAIL sens -10 and SENP8 block-1 14.
O=C(Nc1ccc2c(c1)OCCO2)Nc1ccc2c(c1)OCO2 was read as SENP7 inh 72*, C8 TRAIL sens 83*, SENP6 block 71*, SENP8 block-1 4, PPC-1+TRAIL kill 73*, SENP8 block-2 53*, PPC-1 tox 73*, SENP8 conf-1 65*, SENP6 confirm 64*, SENP7 conf 86*, Casp3 SENP sel 72* and SENP luc ctr 9.
Screening Cc1ccc(-c2nn(-c3ccccc3)cc2C=C2C(=O)CC(C)(C)CC2=O)cc1 returned SENP7 inh 3, C8 TRAIL sens -4, SENP6 block 5, SENP8 block-1 25 and SENP8 block-2 10.
For CSc1ccc(/C=C/C(=O)NC(=O)c2ccccc2O)cc1 the results were SENP7 inh 48, C8 TRAIL sens 52*, SENP6 block 93*, SENP8 block-1 -392, PPC-1+TRAIL kill 60*, SENP8 block-2 79*, PPC-1 tox 62*, SENP8 conf-1 22, SENP6 confirm 15, SENP7 conf 10, Casp3 SENP sel 5 and SENP luc ctr 18.
For CN(C)S(=O)(=O)c1ccc(C(=O)Nc2ccc(S(=O)(=O)NC3=NCCCCC3)cc2)cc1 the results were SENP7 inh -1, C8 TRAIL sens -4, SENP6 block 4, SENP8 block-1 15, PPC-1+TRAIL kill -5, SENP8 block-2 2 and PPC-1 tox -10.
`CCCCOC(=O)Nc1ccc(S(=O)(=O)Nc2nc(C)cc(C)n2)cc1` gave SENP7 inh -4, C8 TRAIL sens -2, SENP6 block 8, SENP8 block-1 21, PPC-1+TRAIL kill 43 and SENP8 block-2 -7.
`O=C(Nc1cccc2ccccc12)/C(Cl)=C/c1ccccc1` gave SENP7 inh 9, C8 TRAIL sens 8, SENP6 block 12, SENP8 block-1 19, PPC-1+TRAIL kill 7 and SENP8 block-2 -15.
Screening CC(=O)N1N=C(c2ccccc2)OC1c1ccc([N+](=O)[O-])s1 (stereo not given) returned SENP7 inh 33, C8 TRAIL sens -1, SENP6 block 66*, SENP8 block-1 61*, PPC-1+TRAIL kill 1, SENP8 block-2 33, SENP8 conf-1 15, SENP6 confirm 24, SENP7 conf 0, Casp3 SENP sel -1, SENP luc ctr -1 and SENP8 conf-2 39*.
Screening Cc1cc2ccccn2c1C(=O)c1ccncc1 returned SENP7 inh -1, C8 TRAIL sens 0, SENP6 block -8, SENP8 block-1 13, PPC-1+TRAIL kill -5 and SENP8 block-2 5.
O=C(O)c1cccc(N/N=C/c2cccs2)c1 was read as SENP7 inh 100*, C8 TRAIL sens 7, SENP6 block 100*, SENP8 block-1 -10, PPC-1+TRAIL kill 33, SENP8 block-2 97*, SENP8 conf-1 100*, SENP6 confirm 100*, SENP7 conf 104*, Casp3 SENP sel 98* and SENP luc ctr 99*.
COc1ccccc1Nc1nnc(SCC2CCCCO2)s1 (stereo not given) was read as SENP7 inh 90*, C8 TRAIL sens 70*, SENP6 block 91*, SENP8 block-1 12, PPC-1+TRAIL kill 65*, SENP8 block-2 88*, PPC-1 tox 65*, SENP8 conf-1 91*, SENP6 confirm 91*, SENP7 conf 100*, Casp3 SENP sel 94* and SENP luc ctr 91*.
Screening N/C(=N\OC(=O)c1ccccc1Cl)c1ccccn1 returned SENP7 inh 100*, C8 TRAIL sens 79*, SENP6 block 96*, SENP8 block-1 6, PPC-1+TRAIL kill 66*, SENP8 block-2 93*, PPC-1 tox 70*, SENP8 conf-1 97*, SENP6 confirm 98*, SENP7 conf 102*, Casp3 SENP sel 98* and SENP luc ctr 97*.
For CCOC(=O)C1=C(C)OC2(O)c3ccccc3C(=O)C12O (stereo not given) the results were SENP7 inh 46, C8 TRAIL sens 11, SENP6 block 69*, SENP8 block-1 96*, PPC-1+TRAIL kill -4, SENP8 block-2 64*, SENP8 conf-1 25, SENP6 confirm 88*, SENP7 conf 82*, Casp3 SENP sel -4, SENP luc ctr -1 and SENP8 conf-2 99*.
For O=C(Nc1ccccc1C(=O)N/N=C/c1ccc(O)cc1)c1ccccc1 the results were SENP7 inh 61*, C8 TRAIL sens 79*, SENP6 block 65*, SENP8 block-1 -128, PPC-1+TRAIL kill 29, SENP8 block-2 23, SENP8 conf-1 -5, SENP6 confirm 3, SENP7 conf 81*, Casp3 SENP sel 86* and SENP luc ctr 64*.
CCn1c(SC)nc2c(c1=O)SC(C)C2 (stereo not given) was read as SENP7 inh -4, C8 TRAIL sens -3, SENP6 block -7, SENP8 block-1 10, PPC-1+TRAIL kill 3, SENP8 block-2 -2 and PPC-1 tox 4.
Screening COc1cccc(-c2nc(-c3ccccn3)no2)c1 returned SENP7 inh 97*, SENP6 block 97*, PPC-1+TRAIL kill 76*, SENP8 block-2 92*, PPC-1 tox 81*, SENP8 conf-1 95*, SENP6 confirm 98*, SENP7 conf 103*, Casp3 SENP sel 98* and SENP luc ctr 96*.
Cc1ccc(C(=O)N/N=C/c2ccc([N+](=O)[O-])s2)cc1 was read as SENP7 inh 12, C8 TRAIL sens 23, SENP6 block 6, SENP8 block-1 44*, PPC-1+TRAIL kill 38, SENP8 block-2 7, PPC-1 tox 36 and SENP8 conf-2 24.
